“And” between values parts separate entries of the source, which are not always exact repeats. Equal values may be shown once. Hit rate of the full screen: of about 16,000 compounds, about 5,700 (36%) were called active. About 24% were inconclusive and are not listed. The list shows a part of the results. A number with no mark means an inactive call. Calls come from the whole dose curve; as a rule, active = well fitted curve in the direction sought with a large enough effect; inconclusive = small, poorly fitted or top-dose-only effect, or effect the other way; inactive = no such curve, though single readings can be large or run the other way.

These results are taken from PubChem BioAssay AID1851 (National Center for Advancing Translational Sciences (NCATS), 2009).
% is set by controls: 0 for no effect and ±100 for the full control effect.

Chain of Cytochrome P450 1A2 (Homo sapiens) (P05177 whole entry, looked up): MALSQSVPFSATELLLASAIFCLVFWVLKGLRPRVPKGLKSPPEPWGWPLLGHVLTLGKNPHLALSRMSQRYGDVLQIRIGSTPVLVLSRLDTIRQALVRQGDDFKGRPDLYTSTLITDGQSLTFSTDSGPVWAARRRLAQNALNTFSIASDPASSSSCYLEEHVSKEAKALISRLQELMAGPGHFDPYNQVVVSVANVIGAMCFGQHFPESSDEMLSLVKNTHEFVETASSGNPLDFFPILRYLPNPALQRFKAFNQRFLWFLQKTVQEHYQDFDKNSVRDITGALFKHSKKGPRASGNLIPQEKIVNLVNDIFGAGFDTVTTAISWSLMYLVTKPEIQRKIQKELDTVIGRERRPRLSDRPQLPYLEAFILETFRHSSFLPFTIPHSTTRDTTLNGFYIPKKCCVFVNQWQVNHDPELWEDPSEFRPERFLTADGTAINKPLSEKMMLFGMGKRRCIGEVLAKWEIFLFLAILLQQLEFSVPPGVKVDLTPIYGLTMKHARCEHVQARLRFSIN

The assay concerns the target Cytochrome P450 1A2 (Homo sapiens) (UniProt P05177). As to the kind of experiment: Cytochrome panel assay with activity outcomes. The settings on record: recombinant CYP, pro-luciferin dealkylation, luminescence, p450-cyp1a2; series mostly up to 57.1 µM.
With `O=C(Oc1ccccc1)N1CCC2(CCCN(c3ncccn3)C2)CC1`, the AC50 is 10 µM (active).

Regarding `COC(=O)[C@@]1(Cc2ccc(OC)cc2)[C@H]2c3cc(C(=O)N4CCCC4)n(CCc4c[nH]c5ccc(O)cc45)c3C[C@H]2CN1C(=O)c1ccccc1`, the AC50 result is “inactive”.

As for `CC(=O)Nc1c(C)nn(-c2ccc(C)c(C)c2)c1C`, the AC50 is 14.1 µM (active).

As for `O=C(Nc1ccc2oc(=O)c(C(=O)O)cc2c1)Oc1ccccc1`, the activity, negative = inhibition was -15.3% [at 2.29 µM].

Consider `CN(C)c1ccc(NC(=O)c2cccc(N3C(=O)C4C5C=CC(C5)C4C3=O)c2)cc1` (configuration not stated), for which the half-maximal activity concentration (AC50) is 2 µM (active).

With `CCCN(CCC)C(=O)[C@@H](CCC(=O)O)NC(=O)c1ccccc1`, the AC50 entry was “inactive”.

On to `CC(C)C(NS(=O)(=O)c1cccc2nsnc12)C(=O)N1CCc2ccccc2C1` (configuration not stated), for which the AC50 result is “inactive”.

As to `COc1cc(NC(=O)c2cc3nc(-c4ccccc4)cc(-c4ccccc4)n3n2)cc(OC)c1OC`, the AC50 result is “inactive”.

For the compound `CCOc1[nH]n(-c2ccc(Cl)cc2)c(=O)c1C=Nc1ccc(Cl)cc1`, the AC50 is 2.82 µM (active).

In the case of `CC(C)=CCC/C(C)=C/CC/C(C)=C/CSc1ccccc1C(=O)O`, the AC50 is 12.6 µM (active).

`O=C(O)c1cscc1Cc1cccs1`: the activity, negative = inhibition is -18.8% [at 11.4 µM].

On to `NS(=O)(=O)c1ccc(NCc2nc3ccccc3[nH]2)cc1`, for which the activity, negative = inhibition was -18.8% [at 2.29 µM].

For the compound `CCOC(=O)CSc1nnc(NC(=O)c2cccc(S(=O)(=O)N3CCCCCC3)c2)s1`, the AC50 result is “inactive”.

As to `Clc1ccccc1-c1nc(NCCN2CCOCC2)c2ccccc2n1`, the AC50 is 12.6 µM (active).

Turning to `COC(=O)N1CCC2(CCN(Cc3cc(C(F)(F)F)cc(C(F)(F)F)c3)CC2)CC1`, the AC50 result was “inactive”.

Regarding `O=C(CN1CCc2ccccc21)NC(=O)NCc1ccco1`, the AC50 is 6.31 µM (active).

Regarding `COc1ccc(C2=Nc3cccc4cccc(c34)N2)cc1`, the AC50 is 0.631 µM (active).

As to `Cc1nc(NC(N)=S)sc1C(=O)Nc1ccccc1`, the AC50 is 8.91 µM (active).

Regarding `CN(C)CCNc1ncnc2c1sc1nc(N3CCOCC3)c3c(c12)CC(C)(C)SC3`, the AC50 entry is “inactive”.

Consider `CC1(C)CCC(NC(=O)[C@H](N)CCC(=O)O)CC1`, for which the AC50 entry is “inactive”.

Consider `Cc1ccc(N(C(C)C(=O)Nc2cc(Cl)ccc2Oc2ccccc2)S(C)(=O)=O)cc1` (configuration not stated), for which the AC50 result was “inactive”.

Consider `COc1ccccc1NS(=O)(=O)c1cccc(C(=O)OCC(=O)Nc2cc(C)on2)c1`, for which the AC50 was 14.1 µM (active).

For `CCc1c(O)nc2sc3ccccc3n2c1=O`, the AC50 was 15.8 µM (active).

For `COC(=O)N1CCC[C@@]2(CCN(c3ccccn3)C2)C1`, the AC50 was 15.8 µM (active).

`N[C@@H](C(=O)O)c1ccc(C(=O)O)c(C(=O)O)c1`: the AC50 entry was “inactive”.

In the case of `CCOC(=O)c1ccc(Nc2nc(C(=O)OCC)nc3ccccc23)cc1`, the AC50 is 0.891 µM (active).

For `Cc1ccc(COn2c(-c3ccc(Cl)cc3)nc3ccc([N+](=O)[O-])cc32)cc1`, the concentration at half-maximal activity (AC50) is 0.398 µM (active).

Consider `CN(C)CCN1C(=O)C(O)=C(C(=O)c2cc3ccccc3o2)C1c1cccc(Br)c1` (configuration not stated), for which the AC50 entry is “inactive”.

In the case of `O=S(=O)(NCc1cc(-c2ccc(Cl)cc2)no1)c1ccc(Cl)cc1`, the AC50 is 8.91 µM (active).

As for `Nc1ccccc1S(N)(=O)=O`, the AC50 result was “inactive”.

`O=C(c1ccncc1)N1CCC2(CCCN(Cc3ccncc3)C2)CC1`: the concentration at half-maximal activity (AC50) is 6.31 µM (active).

With `COc1ccc(/C=C(/C(=O)Nc2ccccc2C(=O)NC(C)C)c2ccccc2)cc1`, the half-maximal activity concentration (AC50) is 15.8 µM (active).

`COc1ccc(-n2c(=O)c(CCc3ccccc3)nc3cnc(N4CCN(C)CC4)nc32)cc1`: the AC50 entry is “inactive”.

For `CN1CCC(=C2c3ccccc3CCc3sccc32)CC1`, the AC50 result is “inactive”.

For the compound `Cc1[nH]c2c(C)ccc(C)c2c1CC(=O)O`, the AC50 is 3.16 µM (active).

Consider `CCOc1ccc(-c2nn(-c3ccccc3)cc2/C=C(\C#N)S(=O)(=O)c2ccccc2)cc1C`, for which the concentration at half-maximal activity (AC50) is 1 µM (active).

Consider `Cc1ccccc1C(C(=O)NCc1ccccc1)N(Cc1ccco1)C(=O)c1ccccn1` (configuration not stated), for which the AC50 result was “inactive”.

Turning to `CCOC(=O)C(=Cc1ccc(F)cc1)C(=O)OCC`, the AC50 is 25.1 µM (active).

As for `O=c1oc2cc(N=Cc3ccc4c(c3)OCO4)ccc2c2ccccc12`, the AC50 was 0.00794 µM (active).

Consider `O=C1CC[C@H](NC(=O)c2ccccc2)C(=O)N1`, for which the activity, negative = inhibition was -20.9% [at 11.4 µM].

In the case of `O=C(O)c1ccc2c(c1)C(=O)N(C(Cc1ccc(O)cc1)C(=O)O)C2=O` (configuration not stated), the AC50 entry is “inactive”.

For `O=C(c1ccncc1)N1CCC2(CC1)CN(c1ccc(-c3ccccc3)cc1)C2`, the AC50 result was “inactive”.

In the case of `O=C(Cc1ccc(Cl)c(Cl)c1)OCCN1CCCC1`, the AC50 is 12.6 µM (active).

As to `COc1ccc2c(OC)c3ccoc3nc2c1OC`, the AC50 is 0.0794 µM (active).

With `C=CCN1C(=NC(=O)CC)SC2CS(=O)(=O)CC21` (configuration not stated), the AC50 entry is “inactive”.

As to `Cn1c(CNS(=O)(=O)c2ccc(Cl)cc2)n[nH]c1=S`, the AC50 result is “inactive”.

Take `CC(Oc1ccc(Cl)cc1)c1ccnn1S(=O)(=O)c1ccccc1` (configuration not stated): the AC50 is 15.8 µM (active).

As for `CO[C@@H](NC(N)=O)C(=O)O`, the activity, negative = inhibition was -6.36% [at 2.29 µM].

For `CCn1cnc2sc(C(=O)N3CCN(c4ccc(OC)cc4)CC3)c(C)c2c1=O`, the AC50 result was “inactive”.

For `C=C(NC(=O)C(=C)NC(=O)c1csc(C2=N[C@@H]3c4csc(n4)[C@@H]4NC(=O)c5csc(n5)[C@@H]([C@](C)(O)[C@H](C)O)NC(=O)[C@@H]5CSC(=N5)/C(=C/C)NC(=O)[C@@H]([C@H](C)O)NC(=O)c5csc(n5)[C@]3(CC2)NC(=O)[C@@H](C)NC(=O)C(=C)NC(=O)[C@@H](C)NC(=O)[C@@H]([C@@H](C)CC)N[C@H]2C=Cc3c([C@H](C)O)cc(nc3[C@@H]2O)C(=O)O[C@H]4C)n1)C(N)=O`, the activity, negative = inhibition was -6.72% [at 25.6 µM].

As to `CCOc1ccc(C(=O)Nc2ccc(Cl)cn2)cc1Cl`, the AC50 is 1.26 µM (active).

In the case of `COc1ccc(/C=C(/C#N)C(=O)NC2CCCCC2)cc1Br`, the AC50 result is “inactive”.

In the case of `CC(C)c1ccc(O)c(NC(=O)c2ncn[nH]2)c1`, the AC50 was 15.8 µM (active).

Take `CC1=C(CC(=O)O)c2cc(F)ccc2/C1=C\c1ccc(S(C)=O)cc1` (configuration not stated): the AC50 was 3.98 µM (active) and 12.6 µM (active).

In the case of `COc1cccc2c1OC[C@@H](CO)[C@H]2N(C)C(=O)Nc1ccc(Cl)cc1Cl`, the AC50 result was “inactive”.

For the compound `CCOC(=O)c1c(NC(C)=O)sc2c(OC)cccc12`, the AC50 was 0.316 µM (active).

With `O=C(CCCN1CC=C(n2c(=O)[nH]c3ccccc32)CC1)c1ccc(F)cc1`, the AC50 entry is “inactive”.

Consider `O=C1CCCN1CC(CN1CCOCC1)Sc1nnnn1-c1ccccc1` (configuration not stated), for which the AC50 result was “inactive”.

Regarding `CCOc1cc(CN2CCN(c3ccc(C(C)=O)cc3)CC2)ccc1OC`, the AC50 result is “inactive”.

Regarding `CCOc1ccc(C2C(C(=O)O)c3ccccc3C(=O)N2CCN2CCOCC2)cc1` (configuration not stated), the AC50 result was “inactive”.

With `COc1ccc(Oc2ncc3nc(-c4cn(C)c5ccccc45)c(=O)n(C)c3n2)cc1`, the AC50 result was “inactive”.

`C[C@@H]1O[C@H](O[C@@H]2[C@@H](Oc3cc(O)c4c(c3)O[C@H](c3ccc(O)cc3)CC4=O)O[C@@H](CO)[C@@H](O)[C@H]2O)[C@@H](O)[C@H](O)[C@@H]1O`: the AC50 entry is “inactive”.
